FLuc modulator = qHTS profiling assay for firefly luciferase inhibitor/activator using purifed enzyme and Km concentrations of substrates (counterscreen for miR-21 project) | purified FLuc, Km substrates, luminescence inhibition | Luciferin 4-monooxygenase (Photinus pyralis), P08659 | hit rate 6.9% among 360,000 | Potency, µM (series often up to 57.5 µM), most hits filed as inhibitors | AID 588342, 2011; also: nearly all actives have a fitted effect of over 55% in size
Target sequence (P08659 whole entry, looked up): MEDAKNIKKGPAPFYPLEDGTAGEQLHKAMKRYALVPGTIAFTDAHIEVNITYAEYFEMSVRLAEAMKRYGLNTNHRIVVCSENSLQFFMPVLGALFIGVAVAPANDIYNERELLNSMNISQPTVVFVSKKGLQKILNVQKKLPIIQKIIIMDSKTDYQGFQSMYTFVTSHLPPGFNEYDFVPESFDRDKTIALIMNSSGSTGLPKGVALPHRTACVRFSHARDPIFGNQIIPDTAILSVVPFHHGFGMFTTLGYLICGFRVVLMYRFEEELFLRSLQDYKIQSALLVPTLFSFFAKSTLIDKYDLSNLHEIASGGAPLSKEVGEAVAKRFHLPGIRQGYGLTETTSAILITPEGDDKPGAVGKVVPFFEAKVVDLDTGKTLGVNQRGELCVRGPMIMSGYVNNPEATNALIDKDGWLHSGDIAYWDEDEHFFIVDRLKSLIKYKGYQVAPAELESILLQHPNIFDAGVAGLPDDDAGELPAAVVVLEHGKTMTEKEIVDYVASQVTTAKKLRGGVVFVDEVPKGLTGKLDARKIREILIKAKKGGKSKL
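Biochemical qHTS of compounds, final roughly 60 µM downward over six points, against 10 nM purified firefly luciferase using Km concentrations of substrates (10 uM D-luciferin, 10 uM ATP) in Tris acetate pH 7.5 buffer; luminescence output.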
SMN2 splice enh = qHTS Assay for Enhancers of SMN2 Splice Variant Expression | HEK293 SMN2-luciferase splicing reporter, luminescence, 30-36 h | Potency, µM (highest dose often 46.1 µM), usual class: activators | hit rate 2.8% among 210,000; also: nearly all actives have a fitted effect of over 55% in size
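HEK293 cells carry an SMN2 […]–luciferase reporter in which exon 7 inclusion puts luciferase in frame. Cells were plated 10-12 h before compound addition, then incubated 30-36 h at 37C. ONE-Glo luminescence was read; sodium butyrate at 4.5 mM final served as control.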
NPC1 promoter act = qHTS Assay for NPC1 Promoter Activators. Huh7 NPC1 promoter luciferase reporter, 24 h. Potency, µM (titrated, usually from 9.22 µM), usual class: activators. hit rate 2.4% among 320,000. AID 485313, 2010; also: nearly all actives have a fitted effect of over 60% in size
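Stable NPC1-promoter luciferase Huh7 line; cpd (DMSO) 24 h, 37 °C, 5% CO2; Amplite luciferase reagent 10 min RT; luminescence readout. qHTS format.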
Rab9 promoter act = qHTS Assay for Rab9 Promoter Activators; Potency, µM (titrated, usually from 9.22 µM), hits mostly activators; hit rate 2.8% among 320,000; Huh7 Rab9 promoter-luciferase reporter, luminescence, 24 h; also: nearly all actives have a fitted effect of over 60% in size
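Cells were plated at 1500 per well in reduced-serum medium with 10% FBS and left 2 h. Compound in DMSO was then added for 24 h at 37 °C. Reporter signal was read by luminescence after 10 min with luciferase detection reagent.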
ELG1 repair inh = qHTS screen for small molecules that inhibit ELG1-dependent DNA repair in human embryonic kidney (HEK293T) cells expressing luciferase-tagged ELG1 | hit rate 2.3% among 330,000 | Potency, µM (top dose mostly 46.1 µM), hits mostly inhibitors | HEK293T ELG1-luciferase reporter, luminescence, 16 h; DNA damage induced by 5-fluorouridine; also: nearly all actives have a fitted effect of over 55% in size
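HEK293T cells expressing luciferase-tagged ELG1 (2,000/well) received 5-Fluorouridine plus compound or DMSO for 16 hr at 37 °C. Luciferase was read by ONE-Glo luminescence after 30 min at room temperature.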
ELG1 genotoxic = qHTS screen for small molecules that induce genotoxicity in human embryonic kidney (HEK293T) cells expressing luciferase-tagged ELG1; hit rate 1.3% among 330,000; HEK293T ELG1-luciferase reporter, luminescence, 16 h; Potency, µM (series often up to 46 µM), hits mostly activators; also: nearly all actives have a fitted effect of over 60% in size
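Luminescence read-out: rising ELG1-luciferase signal, reflecting elevated ELG1 protein under genetic stress, flags genotoxic compounds. Cells were treated for 16 hr at 37 °C before ONE-Glo detection.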
A number is an active result; - = inactive; ? = inconclusive; . = no result given; [ ] = dose if it differs, or a comment. This is a sample that favours compounds with a hit; in the whole collection about 9.2% have one here. Calls follow the shape of the dose curve; as a rule, active = well fitted curve in the direction sought with a large enough effect; inconclusive = small, poorly fitted or top-dose-only effect, or another doubt; inactive = no such curve, though single readings can be large; an effect the other way counts as inactive or inconclusive.

SMILES	FLuc modulator	SMN2 splice enh	NPC1 promoter act	Rab9 promoter act	ELG1 repair inh	ELG1 genotoxic
CCOC(=O)COc1cc(N)c(Cl)cc1Cl	?	-	-	-	-	-
Cc1cc(OCc2cc(C(=O)N3CCC(Oc4cccnc4)CC3)no2)cc(C)c1Cl	-	.	-	-	-	-
CC(=O)Nc1ccc(/C=C2/Sc3ccccc3C2=O)cc1	0.757µM	-	-	-	?	?
CCOC(=O)c1cc(OC(=O)c2cc(OC)c(OC)c(OC)c2)n(-c2ccccc2)n1	-	-	.	.	.	.
CCOC(=O)c1cn2nc(Oc3ccc(C)cc3)ccc2n1	?	.	-	?	?	?
C=CCSc1nnc(-c2cccc3ccccc23)o1	.	.	.	.	-	-
Clc1ccccc1-c1nnc(-c2ccccc2Cl)o1	8.5µM	13µM	4µM	2.5µM	?	?
Cc1cc(C)cc(NC(=O)Nc2cccc(S(N)(=O)=O)c2)c1	15.1µM	.	-	-	-	-
O=C(CSc1cccs1)Nc1ccc2ccccc2c1	21.3µM	-	?	?	?	?
Cc1c(CCC(=O)NCCc2ccccc2)c(=O)oc2c(C)c(O)ccc12	-	-	.	.	.	.
Cc1ccc(O)c(NC(=O)c2ccc3c(c2)C(=O)N(Cc2cccnc2)C3=O)c1	1.9µM	.	-	-	-	-
Oc1[nH]c2ccccc2c1/C=N/N1CCCCC1	-	-	-	-	?	-
O=S(=O)(Nc1cccc(-c2ccc(N3CCCCCC3)nn2)c1)c1ccc(F)cc1	5.4µM	.	?	?	?	?
CCc1ccccc1NC(=O)Nc1ccc2c(c1)OCO2	-	-	-	-	?	?
COc1ccc(/C=N/NC(=O)c2c(-c3ccccc3)noc2C)cc1	-	-	-	-	-	-
C[C@@]12C=CC(=O)C=C1CC[C@H]1[C@H]3CC[C@](O)(C(=O)CO)[C@]3(C)CC(=O)[C@@H]12	.	-	.	.	.	.
CCOc1cc(C(=O)N=c2sccn2C)ccc1OC(F)F	-	.	-	?	-	-
O=C(NCc1ccc2c(c1)OCO2)c1ccccn1	-	-	-	-	?	-
COc1ccc(/C=N/NC(=O)c2nc(-c3ccccc3)cc(-c3ccccc3)n2)cc1	2.7µM	-	-	-	6.5µM	-
Oc1ccc(-c2csc(-c3ccccc3)n2)cc1O	15µM	?	-	-	?	?
CCOC(=O)C1CCN(S(=O)(=O)c2ccc3c(c2)CC(C)N3C(=O)C2CCC2)CC1 (stereo not drawn)	-	.	-	-	?	-
CCCCCC(=O)N/N=C/c1ccc(N(C)C)cc1	12µM	?	?	?	?	?
Cc1ccc(CNC(=O)C(=O)NCC2OCCN2S(=O)(=O)c2ccc(Br)cc2)cc1 (stereo not drawn)	-	.	-	-	?	-
Cc1ccc(Cn2ccn(CC(=O)Nc3c(C)cc(C)cc3C)c(=O)c2=O)cc1	-	.	.	.	.	.
CC(C)(C)c1ccccc1NC(=O)c1cc(-c2ccncc2)nc2ccccc12	.	.	.	.	16µM	-
SMILES	FLuc modulator	SMN2 splice enh	NPC1 promoter act	Rab9 promoter act	ELG1 repair inh	ELG1 genotoxic
CCOC(=O)N1CCN(C(=O)c2cc3c(s2)-c2ccccc2OC3)CC1	-	-	-	-	-	-
Cc1ccc(-c2nc3ccccc3s2)cc1NC(=O)COc1ccccc1	-	-	.	.	.	.
CCc1nn(C(CC)C(=O)NCCCN2CC(C)CC(C)C2)c(=O)c2cc3oc(C)cc3n12 (stereo not drawn)	-	.	-	-	-	-
CCOC(=O)c1ccccc1NC(=O)N1CCC(CN2CCOCC2)CC1	-	.	.	.	.	.
CCC(C)(C(=O)NC1CCCCC1)N(Cc1ccco1)C(=O)Cc1cccs1 (stereo not drawn)	-	-	-	-	-	-
O=[N+]([O-])c1ccccc1S(=O)(=O)N1CCCC(C(F)(F)F)C1 (stereo not drawn)	-	.	-	-	-	-
COC(=O)c1cn(-c2ccccc2)nc1-c1ccc(OC)c(OC)c1	21µM	.	-	-	?	-
c1cncc(-c2nnc3sc(-c4ccco4)nn23)c1	-	-	-	-	-	-
Cc1c(C(=O)NCC2CCCO2)oc2ccc(Br)cc12 (stereo not drawn)	?	.	-	?	?	23µM
CC1=C(C(=O)Nc2ccccc2)C(c2ccc(Br)cc2)n2nc(CCCO)nc2N1 (stereo not drawn)	-	-	.	.	.	.
Cc1oc(-c2cc(F)ccc2F)nc1CN1CCN(c2ncnc3ccccc23)CC1	26.9µM	.	-	-	?	-
CCCn1c(N)c(C(=O)CSc2n[nH]c(-c3ccccc3F)n2)c(=O)n(C)c1=O	-	.	-	-	?	-
COc1ccc(-c2csc(N(CCCN(C)C)C(=O)c3ccccc3C)n2)cc1	-	.	-	0.28µM	?	-
Cc1ccc(OCCSc2ncnc3nc[nH]c23)cc1	13µM	-	?	2.5µM	?	9.2µM
O=C1/C(=C\c2cccnc2)Sc2ccccc21	6.75µM	-	-	-	?	?
Cc1cccc(NC(=O)CSc2ccc(-c3ccc4c(c3)OCO4)nn2)c1C	-	-	-	-	?	-
CC(=O)c1ccc(NC(=O)CSc2nccn2C)cc1	-	.	-	-	?	-
Cc1ccc(C(=O)Nc2ccc3c(c2)CCC3)cc1S(=O)(=O)N1CCOCC1	16.9µM	?	?	2.24µM	?	?
O=C(NCc1cccs1)c1csc2c1CCCCC2	-	-	-	-	-	-
CC(C)c1ccc(OC(=O)c2ccc3c(=O)n4c(nc3c2)CCC4)cc1	12µM	.	-	-	-	?
COc1ccc(C(=O)Nc2cc3c(cc2Cl)OCCCO3)cc1	9.53µM	?	2µM	3.55µM	?	?
c1ccc2nc(-c3nc4ccccc4[nH]3)ccc2c1	0.3µM	0.4µM	2.8µM	0.63µM	?	.
COC(=O)CC1Oc2ccc(C)cc2-n2cc(-c3ccc(C)cc3)nc21 (stereo not drawn)	-	-	.	.	.	.
CCOc1ccc(/C=C2\SC(=S)N(CCC(=O)Nc3cccc(C(=O)O)c3)C2=O)cc1	2.13µM	.	-	?	-	?
O=C(N/N=C/c1cn(-c2ccccc2)nc1-c1cc2ccccc2o1)c1c[nH]c2ccccc12	1.9µM	4µM	1.8µM	1.4µM	?	?
SMILES	FLuc modulator	SMN2 splice enh	NPC1 promoter act	Rab9 promoter act	ELG1 repair inh	ELG1 genotoxic
Cc1cccc(N2CCN(C(=O)c3ccc(Cl)c(S(=O)(=O)N4CCc5ccccc5C4)c3)CC2)c1C	-	-	-	-	?	-
COc1ccc(-c2cc(C(F)(F)F)n3ncc(C(=O)N(C)Cc4ccccc4)c3n2)cc1	-	-	-	-	14.6µM	-
CCCCOc1ccc(NC(=O)Nc2nnc(C)s2)cc1	?	.	-	-	?	-
COc1cccc(OCc2cc(C(=O)N(C)CCC3CCCCO3)no2)c1 (stereo not drawn)	?	.	?	?	?	-
Cc1ccc(-c2cc3nc(C)cc(NCc4ccco4)n3n2)cc1	2.4µM	13µM	2.8µM	-	?	4.1µM
COc1ccc(C(=O)Nc2ccc(S(=O)(=O)Nc3onc(C)c3C)cc2)cc1	21µM	-	-	-	-	-

From PubChem
